We go through 44 compounds from the antibiotic and cytotoxicity screens of Wong et al. (2023).

Hit rate of the full screen: of about 39,000 compounds, about 3,300 (8.5%) were called active. The sample as a whole holds a higher share of actives than the screen did.

This assay relates to HepG2. As to the kind of experiment: cytotoxicity call (relative viability < 0.9). The note with it: 10 µM.
With `CCNC(=O)c1csc(N)n1`, the cytotoxicity call is “inactive”.

For the compound `C[C@@H]1CN([C@H](C)CO)C(=O)c2cc(NC(=O)C3CCCCC3)ccc2O[C@@H](C)CCCCO[C@H]1CN(C)S(=O)(=O)c1ccc(F)cc1`, the cytotoxicity call was “inactive”.

As for `COc1ccc(NC(=O)N(C)C[C@@H]2OCCCC[C@@H](C)Oc3ccc(NC(=O)Nc4ccc5c(c4)OCO5)cc3C(=O)N([C@H](C)CO)C[C@H]2C)cc1`, the cytotoxicity call was “inactive”.

As to `COCCNC(=O)C[C@@H]1C[C@@H]2c3cc(NC(=O)COC)ccc3O[C@@H]2[C@@H](CO)O1`, the cytotoxicity call is “inactive”.

For the compound `C[C@@H]1CCCCO[C@H](CN(C)CC2CCCCC2)[C@H](C)CN([C@H](C)CO)C(=O)c2cc(NC(=O)Nc3ccc(F)cc3)ccc2O1`, the cytotoxicity call was “active”.

Regarding `Cc1[nH]c2ncnn2c(=O)c1NS(C)(=O)=O`, the cytotoxicity call is “inactive”.

With `C[C@@H]1CN([C@H](C)CO)S(=O)(=O)c2ccc(Br)cc2O[C@H]1CN(C)C(=O)c1cnccn1`, the cytotoxicity call is “inactive”.

As to `COc1ccc(S(=O)(=O)N(C)C[C@@H]2Oc3c(NC(=O)Nc4cccc5ccccc45)cccc3C(=O)N([C@@H](C)CO)C[C@H]2C)cc1OC`, the cytotoxicity call is “inactive”.

Consider `C[C@@H]1CCCCO[C@H](CN(C)C(=O)Nc2ccc(C(F)(F)F)cc2)[C@H](C)CN([C@@H](C)CO)C(=O)c2cc(NS(=O)(=O)c3cccs3)ccc2O1`, for which the cytotoxicity call is “inactive”.

As to `CC(C)CN1C(=O)[C@@]2(c3ccc([N+](=O)[O-])cc3)CC(=O)N(CC34CC5CC(CC(C5)C3)C4)[C@@H]2c2ccc(CO)cc21`, the cytotoxicity call was “inactive”.

For `C[C@@H]1CN([C@@H](C)CO)S(=O)(=O)c2ccc(C3=CCCCC3)cc2O[C@@H]1CN(C)Cc1cncnc1`, the cytotoxicity call is “inactive”.

Regarding `CCc1ccc(NC(=N)N=C(N)N)cc1`, the cytotoxicity call is “inactive”.

As for `COc1ccc(NC(=O)N(C)C[C@H]2Oc3c(NC(=O)c4cnccn4)cccc3C(=O)N([C@H](C)CO)C[C@H]2C)cc1`, the cytotoxicity call is “inactive”.

Take `Fc1ccc(Nc2ncnc3sc(-c4ccccc4)cc23)cc1`: the cytotoxicity call was “inactive”.

Regarding `COc1ccc([Si](C)(C)[C@H]2[C@H](CC(=O)N3Cc4ccccc4C[C@H]3CO)O[C@@]3(C(=O)N(Cc4cccc(N5C(=O)c6cccc7cccc5c67)c4)c4ccccc43)[C@@H]2C)cc1`, the cytotoxicity call is “active”.

For `Cc1noc(C)c1NC(=O)Nc1cccc2c1O[C@@H](CN(C)C(=O)Nc1ccc(C(F)(F)F)cc1)[C@@H](C)CN([C@H](C)CO)C2=O`, the cytotoxicity call was “inactive”.

On to `COCCOC(=O)N1C(=O)[C@@]2(c3cc(C#CC4=CCCCC4)ccc31)[C@H](c1ccccc1OCCO)N1[C@H](c3ccccc3)[C@H](c3ccccc3)OC(=O)[C@H]1[C@@H]2C(=O)N1CCc2cc(OC)c(OC)cc2C1`, for which the cytotoxicity call was “inactive”.

In the case of `C[C@@H]1CN([C@H](C)CO)C(=O)c2cc(C#CC3CCCC3)cnc2O[C@H]1CN(C)S(=O)(=O)c1cccc(F)c1`, the cytotoxicity call was “inactive”.

Regarding `NC(=O)N[C@@H]1CC(=O)N(c2ccccc2)C1`, the cytotoxicity call is “inactive”.

Turning to `C[C@@H]1CCCCO[C@@H](CN(C)C(=O)Nc2ccccc2)[C@@H](C)CN([C@H](C)CO)C(=O)c2cc(NC(=O)Nc3ccc(F)cc3)ccc2O1`, the cytotoxicity call is “inactive”.

`C[C@@H]1CN([C@@H](C)CO)C(=O)Cc2cc(NC(=O)Cc3cn(C)c4ccccc34)ccc2O[C@@H]1CN(C)Cc1ccc(-c2ccccc2)cc1`: the cytotoxicity call was “active”.

Consider `C[C@@H]1CN([C@H](C)CO)C(=O)c2cc(NC(=O)CCC(F)(F)F)ccc2O[C@@H](C)CCCCO[C@@H]1CN(C)Cc1ccc(C(F)(F)F)cc1`, for which the cytotoxicity call was “inactive”.

Take `CCCn1nc(C)c(CN)c1C`: the cytotoxicity call is “inactive”.

As for `C[C@@H]1CCCCO[C@@H](CN(C)S(=O)(=O)c2ccc(Cl)cc2)[C@@H](C)CN([C@@H](C)CO)C(=O)c2cc(NC(=O)c3ccccc3)ccc2O1`, the cytotoxicity call is “inactive”.

Regarding `COc1cc2c(cc1OC)C(=O)NCC2`, the cytotoxicity call is “active”.

`C[C@H]1CN([C@@H](C)CO)C(=O)c2cccc(NC(=O)c3nc4ccccc4s3)c2O[C@H]1CN(C)Cc1ccc(C(=O)Nc2ccccc2N)cc1`: the cytotoxicity call was “inactive”.

Turning to `C[C@H]1CCCCO[C@H](CN(C)S(=O)(=O)c2ccc(Cl)cc2)[C@@H](C)CN([C@@H](C)CO)C(=O)c2cc(NC(=O)Nc3cccc4ccccc34)ccc2O1`, the cytotoxicity call was “inactive”.

As for `C[C@H](CO)N1C[C@H](C)[C@H](CN(C)Cc2ccc(C(=O)O)cc2)OCCCC[C@H](C)Oc2ccc(NC(=O)c3ccccc3)cc2C1=O`, the cytotoxicity call is “inactive”.

On to `CN1CCN(C(=O)C[C@@H]2CC[C@H]3[C@@H](COC[C@@H](O)CN3C(=O)C3CCOCC3)O2)CC1`, for which the cytotoxicity call was “inactive”.

Regarding `C[C@@H]1CN([C@@H](C)CO)C(=O)c2cccc(NS(C)(=O)=O)c2O[C@H]1CN(C)C(=O)Nc1ccc(F)cc1`, the cytotoxicity call was “inactive”.

For the compound `[N-]=[N+]=NCCOCCNC(=O)CCCOc1ccc(CS(=O)c2nnc(-c3ccc(F)cc3)o2)nc1` (centres undefined), the cytotoxicity call was “active”.

For `O=C1/C(=C/c2cccs2)CCC/C1=C\c1cccs1`, the cytotoxicity call was “inactive”.

For the compound `CO[C@@H]1[C@H](N(C)C(=O)c2ccccc2)C[C@H]2O[C@]1(C)n1c3ccccc3c3c4c(c5c6ccccc6n2c5c31)C(=O)NC4`, the cytotoxicity call was “active”.

In the case of `O=C(O)C[C@@H]1CC[C@@H]2[C@H](COC[C@H](O)CN2S(=O)(=O)c2ccc(F)cc2)O1`, the cytotoxicity call is “inactive”.

Turning to `COCCOC(=O)N1C(=O)[C@@]2(c3cc(C#CC4(O)CCCCCC4)ccc31)[C@H](C(=O)N1CCCCCCC1)[C@H]1C(=O)O[C@H](c3ccccc3)[C@H](c3ccccc3)N1[C@@H]2c1ccc(OCCO)cc1`, the cytotoxicity call was “active”.

`C[C@H](CO)N1C[C@H](C)[C@H](CN(C)Cc2ccc(Oc3ccccc3)cc2)Oc2c(NC(=O)Nc3ccccc3)cccc2C1=O`: the cytotoxicity call is “inactive”.

As to `C[C@@H]1CN([C@H](C)CO)C(=O)c2cc(NC(=O)CCC(F)(F)F)ccc2O[C@@H](C)CCCCO[C@@H]1CN(C)S(=O)(=O)c1ccc(Cl)cc1`, the cytotoxicity call was “inactive”.

With `C[C@@H]1CCCCO[C@H](CN(C)S(C)(=O)=O)[C@@H](C)CN([C@H](C)CO)C(=O)c2cc(NS(=O)(=O)c3ccccc3)ccc2O1`, the cytotoxicity call was “inactive”.

Consider `Cc1ccc(S(=O)(=O)Nc2ccc3c(c2)CC(=O)N([C@@H](C)CO)C[C@H](C)[C@@H](CN(C)S(=O)(=O)c2ccc(F)cc2)O3)cc1`, for which the cytotoxicity call is “inactive”.

With `C[C@@H]1CN([C@@H](C)CO)C(=O)Cc2cc(NC(=O)Nc3ccc(C(F)(F)F)cc3)ccc2O[C@@H]1CN(C)C(=O)Nc1ccc(C(F)(F)F)cc1`, the cytotoxicity call was “active”.

On to `Cc1noc(C)c1NC(=O)N(C)C[C@@H]1Oc2c(NC(=O)Nc3ccc(C(F)(F)F)cc3)cccc2C(=O)N([C@@H](C)CO)C[C@H]1C`, for which the cytotoxicity call is “inactive”.

With `O=c1cccn[nH]1`, the cytotoxicity call is “inactive”.

Regarding `Cc1ccc(S(=O)(=O)Nc2ccc3c(c2)C(=O)N([C@H](C)CO)C[C@@H](C)[C@@H](CN(C)S(=O)(=O)c2ccc(Cl)cc2)OCCCC[C@@H](C)O3)cc1`, the cytotoxicity call was “inactive”.

On to `CN1C(=O)c2cc(NC(=O)c3ccc(F)cc3)ccc2OC[C@@H]2O[C@@H](CC(=O)N3CCOCC3)CC[C@H]21`, for which the cytotoxicity call was “active”.
